# From PubChem BioAssay (EPA / NIEHS)
# Several values for one entry are separate records, joined by “and”; a condition that tells them apart may be missing. Identical values can stand only once. Inconclusive results are not listed. Activity calls are given as the source filed them. Rule for the calls, unless noted: active = hit-call score of the fitted dose curve at least 0.9, where 1 is the maximum; inconclusive = response in the unintended direction; inactive = score below 0.9.
# Tests used:
# SERPINA7 (gene 6906) = experiment: CCTE_GLTED_hTBG: CCTE's human Thyroxine-binding Globulin (TBG) Inhibition Assay, Great Lakes Toxicology and Ecology Division (GLTED) Lab (AID 2284343);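 note: active chemicals lower fluorescence versus DMSO baseline by displacing probe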
# How it was run: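 hTBG + test chem, 2 h; ANSA probe displacement; fluorescence readout ex380/em475; DMSO = neg ctrl/baseline; cell-free.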
# TTR (gene 7276) = experiment: CCTE_GLTED_hTTR_0.125uM: CCTE's human Transthyretin (hTTR) Inhibition Assay, with 0.125uM TTR, Great Lakes Toxicology and Ecology Division (GLTED) Lab (AID 2284431; active = hit-call score of the fitted dose curve at least 0.9, where 1 is the maximum; inactive = score below 0.9;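 note: hits lower the fluorescence signal relative to DMSO baseline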)
# How it was run: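 Fluorescence (380 ex, 475 em) reported the ANSA probe remaining bound to 0.125uM human transthyretin. Chemicals were incubated with the protein for 2 hours; activity was scored as loss of signal against DMSO negative control.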
# [1] = TAMU_PeakParms_SingleDonor1434_Asystole: Texas A&M University (TAMU) 1.5-hr Human Induced Pluripotent Stem Cell (iPSC)-derived Cardiomyocytes Calcium (Ca+2) Flux Assay for Cardiotoxicity: Asystole (quiescence of beating) (AID 2284328)
# How it was run: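 Human iPSC-derived cardiomyocytes (donor 1434) were exposed to 0.2, 1, 10 and 100 uM compound in 0.5% DMSO for 90 min at 37C. Ca2+-dye fluorescence gave average peak frequency; POD is EC95, a 95% beat-rate drop versus DMSO.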
# [2] = CCTE_Mundy_HCI_iCellGluta_NOG_NeuronCount: CCTE's Neurite Outgrowth Assay in iCellGluta cells for Neuron Count, Mundy Lab (AID 2284340);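 note: cells fixed about 48 h after compound addition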
# How it was run: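 Neuron count read by automated high-content imaging of Hoechst 33342 and betaIII-tubulin/Alexa Fluor-488 labelling in human iPSC glutamatergic neurons. Activity fitted relative to DMSO.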
# [3] = CCTE_Mundy_HCI_iCellGluta_NOG_NeuriteCount: CCTE's Neurite Outgrowth Assay in iCellGluta cells for Neurite Count, Mundy Lab (AID 2284342);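 note: chemical exposure about 48 hours starting 2 hours after plating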
# [4] = IUF_NPC1_cytotoxicity_72hr: Cytotoxicity Assessment at 72 hours in the Leibniz Research Institute for Environmental Medicine (IUF) Neural Progenitor Cell Proliferation Assay (NPC1) (AID 2284332);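 note: rising LDH signal means more cytotoxicity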
# How it was run: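 Spheres of primary human neural progenitors are plated one per well on day 0 in growth-factor medium and dosed at once. After three days at 37C, supernatant LDH is measured fluorimetrically via resazurin reduction.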
# [5] = CCTE_Deisenroth_H295R-HTRF_384WELL_ESTRADIOL: CCTE's H295R-HTRF Assay Evaluation of Estradiol Concentration, Deisenroth Lab (AID 2284361; active = hit-call score of the fitted dose curve at least 0.9, where 1 is the maximum; inactive = score below 0.9); details: actives raise or lower the signal
# How it was run: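 H295R cells exposed 48 h to chemicals at 0.001 - 100 uM final (nine points, triplicate); estradiol in conditioned medium measured by HTRF immunoassay, fitted bidirectionally versus DMSO. Viability by CellTiter-Glo on same plates.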
# [6] = CCTE_Deisenroth_H295R-HTRF_384WELL_TESTOSTERONE: CCTE's H295R-HTRF Assay Evaluation of Testosterone Concentration, Deisenroth Lab (AID 2284373; active = hit-call score of the fitted dose curve at least 0.9, where 1 is the maximum; inactive = score below 0.9); details: actives raise or lower the signal
# How it was run: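 Secreted testosterone was quantified by HTRF immunoassay of medium from human adrenocortical H295R cells after 48 h chemical exposure at 0.001–100 uM final. Gain or loss was fitted against DMSO. ATP-based viability was read on matched wells, five experimental replicates.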
# [7] = CCTE_Deisenroth_H295R-HTRF_384WELL_CTOX: Cytotoxicity Assessment in CCTE's H295R-HTRF Assay, Deisenroth Lab (AID 2284380)
# How it was run: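 H295R adrenocortical carcinoma cells plated 24 h, then exposed 48 h to nine-point series 0.001–100 uM final, triplicate, n=5. ATP measured by CellTiter-Glo 2.0 luminescence on same plates after medium collection; loss versus DMSO.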
# [8] = CCTE_Deisenroth_5AR_NBTE_donor: CCTE's 5alpha-reductase NanoBRET Target Engagement Assay […], Deisenroth Lab (AID 2284319; active = hit-call score of the fitted dose curve at least 0.9, where 1 is the maximum; inactive = score below 0.9); details: actives raise or lower the signal
# How it was run: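 SRD5A2-NanoLuc, HEK293T, 20 h expression. Chemical 10 nM - 29.9 uM, 8 conc, duplicate; 3 h preincubation + 2 h testosterone tracer. Nano-Glo substrate plus extracellular NanoLuc inhibitor; donor lum 460 nm. DMSO baseline, bidirectional fit.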
# [9] = CCTE_Deisenroth_5AR_NBTE_acceptor: CCTE's 5alpha-reductase NanoBRET Target Engagement Assay - Autofluorescence Screen, Deisenroth Lab (AID 2284321; active = hit-call score of the fitted dose curve at least 0.9, where 1 is the maximum; inactive = score below 0.9;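 note: compound fluorescence in the acceptor channel under 460 nm excitation flags autofluorescence artifacts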); details: actives raise or lower the signal
# How it was run: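 Acceptor fluorescence intensity was read as an artifact-detection endpoint. Test chemicals at an assumed nominal 100 uM were excited at 460 nm across three independent runs. Activity was fitted bidirectionally against DMSO.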
# SRD5A2 (gene 6716) = experiment: CCTE_Deisenroth_5AR_NBTE_ratio: CCTE's 5alpha-reductase NanoBRET Target Engagement Assay - Ratio, Deisenroth Lab (AID 2284322; active = hit-call score of the fitted dose curve at least 0.9, where 1 is the maximum; inactive = score below 0.9); details: actives raise or lower the signal
# How it was run: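 HEK293T transiently expressing SRD5A2-NanoLuc; cells exposed to chemical (8-point, 10 nM - 29.9 uM) for 5 h total, testosterone tracer added for final 2 h. NanoBRET acceptor/donor ratio (650/460 nm), bidirectional fit vs DMSO.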
# [10] = VALA_TUBIPS_Antagonist_CellCount: Viability Assessment in the VALA Sciences human iPS-derived Endothelial Tubule Formation (TUBIPS) Antagonism Assay (AID 2284335)
# [11] = VALA_MIGHUV1_ScratchOnly_WoundArea: VALA Sciences human Umbilical Vein Endothelial Cell Migration (MIGHUV) Assay, Area of Scratch Wound Inhibited Recovery (AID 2284336)
# How it was run: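 HUVEC monolayers (9000 cells/well) were scratched after 24 h, dosed within 30 min (six concentrations, triplicate, 0.1% DMSO), allowed 24 h recovery, then fixed. Hoechst-stained nuclei in the wound imaged; cytochalasin D as reference.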
# [12] = VALA_TUBHUV_Agonist_TubuleLength: VALA Sciences human Umbilical Vein Endothelial Tubule Formation (TUBHUV) Agonism Assay (AID 2284337)
# How it was run: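 HUVEC co-cultured with fibroblasts (1:3) 3 days in 10 ng/ml VEGF, then 3 days with compound plus VEGF; 0.1 % DMSO neutral control. Fixed, nuclear and CD31 stained; tubule length by fluorescence imaging.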
# [13] = VALA_TUBIPS_Agonist_CellCount: Viability Assessment in the VALA Sciences human iPS-derived Endothelial Tubule Formation (TUBIPS) Agonism Assay (AID 2284338)
compound,measurement,setting,value
CCCSP(=O)(OCC)Oc1ccc(Br)cc1Cl (configuration not stated),AC50,SERPINA7 (gene 6906),14.1 µM (active)
same,AC50,TTR (gene 7276),3.6 µM (active)
Cc1ccn2nc(S(=O)(=O)Nc3c(F)cccc3F)nc2n1,outcome,SERPINA7 (gene 6906),inactive
CCOP(=S)(OCC)Oc1ccc([N+](=O)[O-])cc1,outcome,[1],inactive
same,outcome,[2],inactive
same,outcome,[3],inactive
same,AC50,SERPINA7 (gene 6906),11.6 µM (active)
CCOP(=S)(OCC)SCCSCC,outcome,[4],inactive
same,outcome,[2],inactive
same,AC50,SERPINA7 (gene 6906),13.9 µM (active)
COc1cccc(C(=O)NN(C(=O)c2cc(C)cc(C)c2)C(C)(C)C)c1C,AC50,TTR (gene 7276),20.6 µM (active)
COP(=O)(OC)C(O)C(Cl)(Cl)Cl (configuration not stated),outcome,[4],inactive
Nc1c(Cl)cc([N+](=O)[O-])cc1Cl,AC50,TTR (gene 7276),0.176 µM (active)
CCCCOC(=O)c1ccccc1C(=O)O,AC50,[5],54.9 µM (active)
same,outcome,[6],inactive
same,outcome,[7],inactive
CON=C(C(=O)OC)c1ccccc1CON=C(C)c1cccc(C(F)(F)F)c1,outcome,[4],inactive
same,AC50,[2],50 µM (active)
same,AC50,[3],24.6 µM (active)
CC[C@H](C)[C@H]1O[C@]2(C=C[C@@H]1C)C[C@@H]1C[C@@H](C/C=C(\C)[C@@H](O[C@H]3C[C@H](OC)[C@@H](O[C@H]4C[C@H](OC)[C@@H](NC)[C@H](C)O4)[C@H](C)O3)[C@@H](C)/C=C/C=C3\CO[C@@H]4[C@H](O)C(C)=C[C@@H](C(=O)O1)[C@]34O)O2,AC50,[8],14.2 µM (active)
same,AC50,[9],10 µM (active)
same,AC50,SRD5A2 (gene 6716),16.6 µM (active)
same,AC50,[4],18.5 µM (active) and 3.79 µM (active)
same,AC50,[2],0.896 µM (active)
same,AC50,[3],0.824 µM (active)
CCC(CC)Nc1c([N+](=O)[O-])cc(C)c(C)c1[N+](=O)[O-],outcome,[8],inactive
same,outcome,[9],inactive
same,outcome,SRD5A2 (gene 6716),inactive
same,AC50,SERPINA7 (gene 6906),1.64 µM (active)
same,AC50,TTR (gene 7276),0.448 µM (active)
CSC1=N[C@@](C)(c2ccccc2)C(=O)N1Nc1ccccc1,outcome,[8],inactive
same,outcome,[9],inactive
same,outcome,SRD5A2 (gene 6716),inactive
same,outcome,[4],inactive
same,outcome,[2],inactive
same,outcome,[3],inactive
CC(C1CC1)C(O)(Cn1cncn1)c1ccc(Cl)cc1 (configuration not stated),outcome,[5],inactive
same,outcome,[6],inactive
same,outcome,[7],inactive
CCCCSP(=O)(SCCCC)SCCCC,AC50,[4],82.5 µM (active)
same,AC50,[2],49.9 µM (active)
same,outcome,[3],inactive
CCOP(=S)(OCC)Oc1cc(C)nc(C(C)C)n1,outcome,[4],inactive
C=C(C)[C@H]1Cc2c(ccc3c2O[C@@H]2COc4cc(OC)c(OC)cc4[C@@H]2C3=O)O1,outcome,[8],inactive
same,outcome,[9],inactive
same,AC50,SRD5A2 (gene 6716),30.6 µM (active)
same,AC50,[1],0.01 µM (active)
same,outcome,[4],inactive
same,AC50,[2],0.0672 µM (active)
same,AC50,[3],0.907 µM (active)
O=C(O)c1cc(Oc2ccc(C(F)(F)F)cc2Cl)ccc1[N+](=O)[O-],AC50,SERPINA7 (gene 6906),4.45 µM (active)
COP(=O)(NC(C)=O)SC (configuration not stated),outcome,[4],inactive
same,outcome,[2],inactive
same,outcome,[3],inactive
CCOP(=O)(NC(C)C)Oc1ccc(SC)c(C)c1 (configuration not stated),outcome,[4],inactive
same,AC50,[2],51 µM (active)
same,outcome,[3],inactive
same,AC50,SERPINA7 (gene 6906),14.6 µM (active)
CCOP(=O)(OCC)Oc1cc(C)nc(C(C)C)n1,outcome,[4],inactive
same,outcome,[2],inactive
same,outcome,[3],inactive
CCCSP(=O)(OCC)SCCC,outcome,[4],inactive
same,outcome,[2],inactive
same,outcome,[3],inactive
CC1=NNC(=O)N(/N=C/c2cccnc2)C1,outcome,[4],inactive
same,outcome,[10],inactive
same,outcome,[11],inactive
same,outcome,[12],inactive
same,outcome,[13],inactive
same,outcome,[2],inactive
same,outcome,[3],inactive
COP(=O)(OC)OC(Br)C(Cl)(Cl)Br (configuration not stated),outcome,[8],inactive
same,outcome,[9],inactive
same,outcome,SRD5A2 (gene 6716),inactive
same,outcome,[4],inactive
same,AC50,[2],21.7 µM (active)
same,AC50,[3],16.4 µM (active)
CCOP(=S)(Oc1cnc(C(C)(C)C)nc1)OC(C)C (configuration not stated),outcome,[4],inactive
same,AC50,[2],16 µM (active)
same,AC50,[3],23.9 µM (active)
same,AC50,SERPINA7 (gene 6906),16.7 µM (active)
CCOC(=O)CC(SP(=O)(OC)OC)C(=O)OCC (configuration not stated),outcome,[4],inactive
CCCCN(CC)c1c([N+](=O)[O-])cc(C(F)(F)F)cc1[N+](=O)[O-],AC50,SERPINA7 (gene 6906),2.78 µM (active)
CCOP(=S)(OCC)OC(Cl)C(Cl)(Cl)Cl (configuration not stated),outcome,[4],inactive
same,outcome,[2],inactive
same,outcome,[3],inactive
same,AC50,TTR (gene 7276),33.2 µM (active)
C[Si](Cn1cncn1)(c1ccc(F)cc1)c1ccc(F)cc1,outcome,[8],inactive
same,outcome,[9],inactive
same,outcome,SRD5A2 (gene 6716),inactive
same,AC50,SERPINA7 (gene 6906),4.09 µM (active)
same,AC50,[5],0.968 µM (active)
same,outcome,[6],inactive
same,outcome,[7],inactive
CC(=NC#N)N(C)Cc1ccc(Cl)nc1,outcome,[4],inactive
same,outcome,[2],inactive
same,outcome,[3],inactive
